KB-V1 MDR tox: kills drug-selected multidrug resistant KB-V1 cells | Potency, µM (top dose mostly 46.1 µM), most hits filed as cytotoxic | 3.4% of 400,000 active | KB-V1 MDR cells viability, CellTiter-Glo, 72 h; note: nearly all actives have a fitted effect of over 60% in size
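Cytotoxicity via CellTiter-Glo luminescence after 72 h compound exposure at 37 degrees C. Cells: drug-selected KB-V1 line, DMEM phenol-red free plus 10% FBS. Compounds tested at multiple concentrations; normalized data fitted to concentration-effect curves.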
HT1080-NT tox: kills 2HG-producing HT-1080-NT fibrosarcoma cells | HT-1080-NT fibrosarcoma viability, CellTiter-Glo ATP luminescence, 48 h | Potency, µM (highest dose often 46.1 µM), most hits filed as cytotoxic | 1.6% of 360,000 active | AID 686970;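 note: NT is the 2HG producing partner of a matched IDH1 knockdown line; nearly all actives have a fitted effect of over 55% in size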
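Read-out is CellTiter-Glo luminescence after 10 minutes at room temperature, following 48 hours' compound treatment of HT-1080-NT cells (750 cells/well, RPMI, 5% FBS, 37 degrees C).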
HT1080 IDH1KD tx: kills HT-1080 cells with IDH1 knockdown | HT-1080 IDH1 knockdown viability, ATP luminescence, 48 h | Potency, µM (series often up to 46.1 µM), usual class: cytotoxic | 2% of 360,000 active | AID 686971
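Knockdown cells (IDH1KD HT-1080) received compounds 2 h after plating at 750 cells/well and were kept 48 h at 37 °C in 5% FBS RPMI. A CellTiter-Glo luminescence read gave % activity for curve fitting.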
TDP1 cell noCPT: qHTS for Inhibitors of human tyrosyl-DNA phosphodiesterase 1 (TDP1): qHTS in cells in absence of CPT; 15% of 420,000 active; Potency, µM (top dose mostly 46.2 µM), hits mostly inhibitors; DT40 Tdp1-/- hTDP1 cells, no CPT, ATP luminescence, 48 h; note: nearly all actives have a fitted effect of over 55% in size
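Growth kinetics read by CellTiter-Glo luminescence after ≥48 hr at 37 °C. Cells: DT40 Tdp1-/- stably carrying human TDP1, 400 per well, compound exposure in the absence of CPT (DMSO vehicle).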
DT40 TDP1 CPT: DT40-hTDP1 cell growth loss with CPT; 12% of 420,000 active; chicken DT40 Tdp1-/-;hTDP1 cells + 20 nM CPT, ATP luminescence, 48 h; Potency, µM (doses to about 46.2 µM), actives largely listed as inhibitors; AID 686979; note: nearly all actives have a fitted effect of over 55% in size
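Chicken DT40 Tdp1-/- cells stably complemented with human TDP1 were seeded at 400 cells/well in medium containing 20 nM camptothecin, exposed to pin-transferred compounds, and grown at 37 °C for at least 48 hr. Viability was read as ATP luminescence.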
KB-3-1 cytotox: kills parental KB-3-1 adenocarcinoma cells | KB-3-1 viability, CellTiter-Glo ATP luminescence, 72 h | Potency, µM (doses to about 46.1 µM), actives largely listed as cytotoxic | 1.4% of 400,000 active; note: nearly all actives have a fitted effect of over 60% in size
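Viability of parental KB-3-1 cells, measured by CellTiter-Glo luminescence, followed a 72 h incubation at 37 °C with pinned compounds in phenol-red-free DMEM containing 10% FBS.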
A number is an active result; - = inactive; ? = inconclusive; . = no result shown; [ ] = remark or other dose. Rows were chosen to be rich in hits. Some 19% of all compounds tested hit in one or more screens of this group. Calls come from the whole dose curve; as a rule, active = well fitted curve in the direction sought with a large enough effect; inconclusive = small, poorly fitted or top-dose-only effect, or another doubt; inactive = no such curve, though single readings can be large; an effect the other way counts as inactive or inconclusive.

SMILES	KB-V1 MDR tox	HT1080-NT tox	HT1080 IDH1KD tx	TDP1 cell noCPT	DT40 TDP1 CPT	KB-3-1 cytotox
Cc1ccc(C(=O)c2cc([N+](=O)[O-])ccc2N2CCN(C)CC2)cc1	3.66µM	10.3µM	7.31µM	5.8µM	5.8µM	5.17µM
CCCCCOc1ccc(CSCCNC(=S)Nc2ccccc2)cc1	-	-	-	-	-	-
CCOC(=O)CN1C(=O)C(C)(C)Oc2ccc(C(=O)Nc3ccccc3OC)cc21	-	-	-	23µM	16µM	-
COc1ccc(S(=O)(=O)N2CCOCC2)cc1NC(=O)Cc1c(Cl)cccc1Cl	-	-	-	?	?	-
COC(=O)N1C(=O)[C@](c2ccc(Cl)cc2)(C(C)C)N1C(=O)OC	-	-	-	23.1µM	13µM	-
O=C(C1CCCCN1S(=O)(=O)c1ccccc1)N1CCN(C(c2ccccc2)c2ccccc2)CC1 (stereo unspecified)	-	-[9.24 µM]	-	20.6µM	23.1µM	-
COc1ccc(-c2csc(C(O)c3ccc(F)cc3)n2)cn1 (stereo unspecified)	-	-	-	-	-	-
C=C(C)COc1ccc(-c2[nH]ncc2Oc2ccccc2OC)c(O)c1	-	?	-[9.24 µM]	?	?	-
Cc1ccc(S(=O)(=O)N2C3CCCCC3O[C@H]2CC(=O)Oc2ccccc2)cc1 (stereo partly specified)	-	-	-	-	?	-
COC(=O)/C=C1\OCc2cccc(C)c21	-	-	-	-	-	-
O=C1c2cccc3cccc(c23)C(=O)N1CC1CCN(CC(O)COCc2ccc3c(c2)OCO3)CC1 (stereo unspecified)	?	21µM	21µM	?	?	?
Cc1cc(C)n2c(NCc3ccccc3)c(CCc3ccccc3)nc2n1	?	-	-	?	?	-
CC(=O)NCCNc1nc2cc(-c3ccc4c(ccn4C)c3)sc2c(=O)n1C	-	-	-	-	?	-
CCc1cccc(C)c1NC(=O)CN1C(=O)C2(SCC(=O)N2c2cc(C)cc(C)c2)c2ccccc21 (stereo unspecified)	-	.	.	16µM	18µM	-
CN(C)c1ccc(/C=C/c2ccnc3ccc(N)cc23)cc1	?	.	.	?	17.8µM	?
CCc1ccc(OCCNC(=O)c2ccccc2SCc2ccc(F)cc2)cc1	18µM	-	-	26µM	?	-
CCOc1ccc(-n2nc3ccc(NC(=O)CC)cc3n2)cc1	-	?	?	-	-	-
CCOC(=O)c1c(C)[nH]c(C)c1C(=O)CSc1nc2ccccc2n1CC	-	-	-	?	?	-
COc1ccc(NC(=O)C2(C)CCN2CC2CCCCC2)cc1OC (stereo unspecified)	-	-	-	15µM	?	-
Cc1ccccc1-c1noc(CSc2nc(-c3ccc(F)cc3)cc(=O)[nH]2)n1	-	.	.	-	-	-
C[N+]1(CC(=O)OCCCC2CCCCC2)CCCC1	-	-	-	20.6µM	-	-
COC(=O)c1[nH]c2cc(OC)ccc2c1NC(=O)CCN1CCN(c2cccc(C)c2C)CC1	-	?	?	21µM	?	?
OC(c1cc(F)cc(Cl)c1)c1ncc(-c2ccc3ccccc3c2)[nH]1 (stereo unspecified)	-	?	?	13µM	18µM	-
CCOc1ccc(N2CC(C(=O)Nc3cc(S(=O)(=O)N4CCCCC4)ccc3C)CC2=O)cc1 (stereo unspecified)	18.4µM	-	-	?	?	-
CN(C)c1ccc(CNC(=O)C2(C)Cc3c(-c4ccc(N(C)C)cc4)ccnc3O2)cc1 (stereo unspecified)	-	?	?	18.4µM	?	?
SMILES	KB-V1 MDR tox	HT1080-NT tox	HT1080 IDH1KD tx	TDP1 cell noCPT	DT40 TDP1 CPT	KB-3-1 cytotox
CC(=O)Nc1ccccc1-c1cccc2nccn12	-	-	-	-	-	-
CCCCN(CC)C(=O)Cn1c(=O)n(-c2ccc(OCC)cc2)c(=O)c2c3c(sc21)CCC3	?	.	.	?	?	-
C[C@H](O)[C@@H]1C(=O)N2CCc3ccc(N4CCN(C)CC4)cc3[C@@H]2C[C@@H]1N(C)C(=O)c1cccnc1	-	-	-	-	-	-
O=C(CCCC(=O)NN=Cc1ccc(Cl)cc1Cl)NN=Cc1ccc(Cl)cc1Cl	-	-	-	?	-	-
COc1ccccc1NC(=O)N1CCC(CN2CCc3ccccc3C2)CC1	-	.	.	-	-	-
CCc1ccccc1NC(=O)c1ccc(Cn2nc(N3CCN(c4ccccc4)CC3)ccc2=O)o1	-	.	.	12µM	15µM	-
COc1ccccc1NC(=S)NCc1ccc2c(c1)cc(C)n2C	-	-	-	23µM	16µM	-
O=C(Nc1ccc(F)cc1F)Nc1ccc(F)cc1F	?	-	-	?	-	-
Cc1c(Cl)ccc2sc(N3CCN(C(=O)C(C)C)CC3)nc12	?	.	.	6.51µM	11.6µM	-
CCN(CC(=O)Nc1ccccc1C(=O)OC)S(=O)(=O)c1ccccc1	-	-	-	?	23µM	-

Screens as filed in PubChem BioAssay.
